Experimental data reported in PubChem BioAssay (EPA / NIEHS).
Activity calls are given as the source filed them. Rule for the calls: active = hit-call score of the fitted dose curve at least 0.9, where 1 is the maximum; inactive = score below 0.9.

Experiments:
[1] = biological target: CCAAT/enhancer-binding protein beta (Homo sapiens) (UniProt P17676); test: ATG_C_EBP_CIS: Attagene CIS-FACTORIAL HepG2 Assay for human CCAAT/Enhancer Binding Protein (C/EBP) beta (AID 2282927); conditions: HepG2 Attagene cis-factorial transcription factor reporter; actives raise or lower the signal
Sequence of CCAAT/enhancer-binding protein beta (Homo sapiens) (P17676 whole entry, looked up): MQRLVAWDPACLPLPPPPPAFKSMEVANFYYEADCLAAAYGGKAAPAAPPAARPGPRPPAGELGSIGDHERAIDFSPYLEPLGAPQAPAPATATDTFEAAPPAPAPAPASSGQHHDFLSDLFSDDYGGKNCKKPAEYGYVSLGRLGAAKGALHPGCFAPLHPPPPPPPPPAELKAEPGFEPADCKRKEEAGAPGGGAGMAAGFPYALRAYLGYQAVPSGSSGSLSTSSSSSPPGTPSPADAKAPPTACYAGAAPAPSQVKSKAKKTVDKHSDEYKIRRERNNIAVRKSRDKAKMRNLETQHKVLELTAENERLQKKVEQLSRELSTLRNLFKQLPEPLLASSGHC
Method in brief: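 Following a 24 h incubation with test chemical, transfected HepG2 cells yielded RNA whose reporter transcripts were quantified by RT-PCR and fluorescent capillary electrophoresis, with DMSO serving as baseline for bidirectional fitting.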

[2] = ATG_CMV_CIS: Attagene CIS-FACTORIAL HepG2 Assay for human CMV (Internal Marker) (AID 2282928); conditions: HepG2 CMV promoter reporter, transcription factor profiling; actives raise or lower the signal;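 note: endpoint acts as a background internal control marker rather than a target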
Method in brief: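 After transient transfection of HepG2 with reporter transcription units driven by cis-regulatory promoters, cells receive test chemical for 24 h. Labeled reporter amplicons, digested with HpaI, are sized and quantified by capillary electrophoresis against DMSO.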

[3] = ATG_AP_1_CIS: Attagene CIS-FACTORIAL HepG2 Assay for human Activator Protein 1 (AP-1) (AID 2282931); conditions: HepG2 Attagene cis-factorial AP-1 reporter mRNA; actives raise or lower the signal
Method in brief: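 Cis-regulated reporter units transiently expressed in HepG2 report endogenous transcription-factor activity. Signal: reporter mRNA at 24 h, via RT-PCR and fluorescent capillary electrophoresis. Endpoint derived by bidirectional fitting, DMSO as negative control.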

[4] = ATG_AP_2_CIS: Attagene CIS-FACTORIAL HepG2 Assay for human Activator Protein 2 (AP-2) (AID 2282932); conditions: HepG2 AP-2 cis-reporter, Attagene transcription factor profiling; actives raise or lower the signal
Method in brief: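 HepG2 cells were transiently transfected with multiple cis-promoter reporter transcription units and dosed for 24 h. Reporter mRNA was measured by RT-PCR with capillary electrophoresis fluorescence; bidirectional fits relative to DMSO baseline.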

[5] = ATG_BRE_CIS: Attagene CIS-FACTORIAL HepG2 Assay for human Bone Morphogenetic Protein (BMP) Response Element (BRE) (AID 2282933); conditions: HepG2 BMP response element reporter, Attagene transcription factor profiling; actives raise or lower the signal
Method in brief: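 HepG2 cells transiently transfected with CIS reporter units (endogenous TF activity, BMP response element), dosed 24 h. Reporter mRNA quantified by RT-PCR, fluorescent labelling and capillary electrophoresis; bidirectional fit vs DMSO baseline.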

[6] = ATG_E_Box_CIS: Attagene CIS-FACTORIAL HepG2 Assay for human Enhancer Box (E-box) (AID 2282936); conditions: HepG2 E-box cis-reporter transcription, actives raise or lower the signal
Method in brief: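 HepG2 cells transiently transfected with multiplexed cis-element reporter units sensing endogenous transcription factor activity; 24 h compound exposure. Reporter mRNA measured by RT-PCR, 6-FAM primer extension, HpaI digestion and capillary electrophoresis; bidirectional fit versus DMSO.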

[7] = ATG_M_61_CIS: Attagene CIS-FACTORIAL HepG2 Assay for M61 Transcription Factor (Internal Marker) (AID 2282937); conditions: HepG2 Attagene CIS-FACTORIAL M61 internal marker reporter; actives raise or lower the signal
Method in brief: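 Background-control endpoint: HepG2 cells with cis-regulated reporter constructs, 24 h exposure, reporter mRNA detected via fluorescent primer extension and capillary electrophoresis; values from bidirectional fitting with DMSO baseline.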

[8] = ATG_EGR_CIS: Attagene CIS-FACTORIAL HepG2 Assay for human Early Growth Response 1 (EGR1) (AID 2282938); conditions: HepG2 Attagene CIS-FACTORIAL EGR reporter mRNA; actives raise or lower the signal
Method in brief: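 Endpoint derived by bidirectional fitting versus DMSO vehicle. Method: cis-promoter reporter units transfected into HepG2, 24 h dosing, RNA isolation, RT-PCR with 6-FAM primer extension and HpaI digestion, then capillary electrophoresis fluorescence detection.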

[9] = ATG_Ets_CIS: Attagene CIS-FACTORIAL HepG2 Assay for human Erythroblast Transformation Specific (ETS) (AID 2282941); conditions: HepG2 ETS cis-reporter transcription, actives raise or lower the signal
Method in brief: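 Human HepG2 hepatoma cells were transiently transfected with promoter-driven reporter constructs and treated for 24 hours. Reporter transcripts were quantified by RT-PCR with fluorescent primer extension; bidirectional curve fitting used DMSO as reference.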

[10] = biological target: Hepatocyte nuclear factor 3-beta (Homo sapiens) (UniProt Q9Y261); test: ATG_FoxA2_CIS: Attagene CIS-FACTORIAL HepG2 Assay for human Forkhead box A2 (FOXA2) (AID 2282942); conditions: HepG2 cis-reporter transcription factor activity, 24 h; actives raise or lower the signal
Sequence of Hepatocyte nuclear factor 3-beta (Homo sapiens) (Q9Y261 whole entry, looked up): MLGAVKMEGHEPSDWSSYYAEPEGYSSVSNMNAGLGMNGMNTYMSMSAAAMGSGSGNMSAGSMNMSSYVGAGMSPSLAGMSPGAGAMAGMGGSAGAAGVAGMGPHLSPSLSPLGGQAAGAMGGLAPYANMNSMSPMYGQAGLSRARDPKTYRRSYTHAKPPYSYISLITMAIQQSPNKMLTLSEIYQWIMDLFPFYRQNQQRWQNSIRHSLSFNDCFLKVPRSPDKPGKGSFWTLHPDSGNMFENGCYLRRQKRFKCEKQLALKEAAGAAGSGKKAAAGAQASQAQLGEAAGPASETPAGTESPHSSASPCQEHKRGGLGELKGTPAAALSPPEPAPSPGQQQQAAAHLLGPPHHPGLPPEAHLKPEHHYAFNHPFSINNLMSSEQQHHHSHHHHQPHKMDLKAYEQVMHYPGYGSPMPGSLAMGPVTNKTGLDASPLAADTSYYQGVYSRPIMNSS
Method in brief: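 Measured: reporter mRNA induction or loss in HepG2 transiently carrying multiple cis-regulated reporter units, 24 h after dosing. Quantified by RT-PCR plus capillary electrophoresis, normalised to DMSO.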

[11] = ATG_FoxO_CIS: Attagene CIS-FACTORIAL HepG2 Assay for human Forkhead box O (FoxO) (AID 2282943); conditions: HepG2 Attagene cis-reporter, FoxO element, mRNA; actives raise or lower the signal
Method in brief: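 Values reflect reporter mRNA induction or loss in HepG2 cells 24 h post-dosing, fitted bidirectionally with DMSO as negative control and baseline. Detection used RT-PCR and fluorescence capillary electrophoresis.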

[12] = ATG_GATA_CIS: Attagene CIS-FACTORIAL HepG2 Assay for human GATA Binding Protein (AID 2282944); conditions: HepG2 GATA cis-element reporter, Attagene multiplex mRNA; actives raise or lower the signal
Method in brief: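 HepG2 cells transiently transfected with multiplexed cis-element reporter units measure endogenous GATA activity; after 24 h compound exposure, reporter mRNA quantified by RT-PCR and capillary electrophoresis. Changes fitted in both directions vs DMSO.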

[13] = ATG_ISRE_CIS: Attagene CIS-FACTORIAL HepG2 Assay for human Interferon Regulatory Factor 1 (IRF1) binding to an Interferon-Stimulated Response Element (ISRE) (AID 2282948); conditions: HepG2 ISRE cis-reporter (Attagene), mRNA transcription readout; actives raise or lower the signal
Method in brief: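 Cell-based cis-reporter assay; HepG2; 24 h exposure; reporter mRNA by RT-PCR plus capillary electrophoresis fluorescence; activity in either direction scored relative to DMSO.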

[14] = ATG_M_32_CIS: Attagene CIS-FACTORIAL HepG2 Assay for M32 Transcription Factor (Internal Marker) (AID 2282949); conditions: HepG2 Attagene cis-factorial M32 reporter, mRNA; actives raise or lower the signal;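 note: background control marker of the multiplexed CIS panel rather than a real target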
Method in brief: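 Following 24 h chemical exposure of HepG2 cells transiently expressing cis-promoter reporter constructs, reporter transcript levels were determined by RT-PCR with fluorescent labelling and capillary electrophoresis, then fitted bidirectionally against DMSO.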

[15] = ATG_M_06_CIS: Attagene CIS-FACTORIAL HepG2 Assay for M06 Transcription Factor (Internal Marker) (AID 2282950); conditions: HepG2 Attagene CIS-FACTORIAL M06 internal marker reporter; actives raise or lower the signal
Method in brief: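 Internal background marker within multiplexed cis-reporter HepG2 system. Cells transiently transfected, dosed 24 h; reporter mRNA measured by RT-PCR, HpaI digestion and capillary electrophoresis. Bidirectional fit relative to DMSO.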

[16] = biological target: Hepatocyte nuclear factor 6 (Homo sapiens) (UniProt Q9UBC0); test: ATG_HNF6_CIS: Attagene CIS-FACTORIAL HepG2 Assay for human Hepatocyte Nuclear Factor 6 (HNF6) (AID 2282952); conditions: HepG2 Attagene cis-factorial HNF6 reporter transcription; actives raise or lower the signal
Sequence of Hepatocyte nuclear factor 6 (Homo sapiens) (Q9UBC0 whole entry, looked up): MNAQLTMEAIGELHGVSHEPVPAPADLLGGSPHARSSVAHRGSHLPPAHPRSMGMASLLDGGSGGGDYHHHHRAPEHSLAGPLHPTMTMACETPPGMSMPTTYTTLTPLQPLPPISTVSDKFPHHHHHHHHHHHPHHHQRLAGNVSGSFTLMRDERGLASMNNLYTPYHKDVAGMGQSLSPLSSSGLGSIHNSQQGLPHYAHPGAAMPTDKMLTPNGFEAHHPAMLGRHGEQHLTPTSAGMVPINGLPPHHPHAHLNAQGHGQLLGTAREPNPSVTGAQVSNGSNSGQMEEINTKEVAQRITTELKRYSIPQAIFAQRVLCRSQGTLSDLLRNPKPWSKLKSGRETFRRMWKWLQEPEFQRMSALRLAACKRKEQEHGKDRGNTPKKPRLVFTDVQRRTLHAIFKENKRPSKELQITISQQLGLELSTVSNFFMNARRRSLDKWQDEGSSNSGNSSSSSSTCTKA
Method in brief: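 Multiplexed mRNA reporter assay in transfected HepG2; 24 h dosing; RT-PCR plus capillary electrophoresis fluorescence; DMSO-referenced bidirectional curve fitting.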

[17] = ATG_MRE_CIS: Attagene CIS-FACTORIAL HepG2 Assay for human Metal Responsive Element (MRE) (AID 2282954); conditions: HepG2 MRE cis-reporter transcription, Attagene multiplex; actives raise or lower the signal
Method in brief: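 HepG2 cells transiently transfected with multiple cis-element reporter units measure endogenous MTF1-driven transcription. After 24 h compound exposure, reporter mRNA is quantified by RT-PCR with 6-FAM labelling, HpaI digestion and capillary electrophoresis; bidirectional fits versus DMSO.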

[18] = ATG_Sox_CIS: Attagene CIS-FACTORIAL HepG2 Assay for human SRY-box transcription factor (SOX) (AID 2282960); conditions: HepG2 Attagene cis-factorial SOX reporter, mRNA; actives raise or lower the signal
Method in brief: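 Gain- or loss-of-signal endpoint, fitted bidirectionally with DMSO as negative control. Based on reporter mRNA from transfected HepG2 cells harvested 24 h post-treatment and quantified via RT-PCR and capillary electrophoresis.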

[19] = biological target: Transcription factor Sp1 (Homo sapiens) (UniProt P08047); test: ATG_Sp1_CIS: Attagene CIS-FACTORIAL HepG2 Assay for human Specificity Protein 1 (Sp1) (AID 2282961); conditions: HepG2 Sp1 cis-reporter transcription, actives raise or lower the signal
Sequence of Transcription factor Sp1 (Homo sapiens) (P08047 whole entry, looked up, the tested form may be a part): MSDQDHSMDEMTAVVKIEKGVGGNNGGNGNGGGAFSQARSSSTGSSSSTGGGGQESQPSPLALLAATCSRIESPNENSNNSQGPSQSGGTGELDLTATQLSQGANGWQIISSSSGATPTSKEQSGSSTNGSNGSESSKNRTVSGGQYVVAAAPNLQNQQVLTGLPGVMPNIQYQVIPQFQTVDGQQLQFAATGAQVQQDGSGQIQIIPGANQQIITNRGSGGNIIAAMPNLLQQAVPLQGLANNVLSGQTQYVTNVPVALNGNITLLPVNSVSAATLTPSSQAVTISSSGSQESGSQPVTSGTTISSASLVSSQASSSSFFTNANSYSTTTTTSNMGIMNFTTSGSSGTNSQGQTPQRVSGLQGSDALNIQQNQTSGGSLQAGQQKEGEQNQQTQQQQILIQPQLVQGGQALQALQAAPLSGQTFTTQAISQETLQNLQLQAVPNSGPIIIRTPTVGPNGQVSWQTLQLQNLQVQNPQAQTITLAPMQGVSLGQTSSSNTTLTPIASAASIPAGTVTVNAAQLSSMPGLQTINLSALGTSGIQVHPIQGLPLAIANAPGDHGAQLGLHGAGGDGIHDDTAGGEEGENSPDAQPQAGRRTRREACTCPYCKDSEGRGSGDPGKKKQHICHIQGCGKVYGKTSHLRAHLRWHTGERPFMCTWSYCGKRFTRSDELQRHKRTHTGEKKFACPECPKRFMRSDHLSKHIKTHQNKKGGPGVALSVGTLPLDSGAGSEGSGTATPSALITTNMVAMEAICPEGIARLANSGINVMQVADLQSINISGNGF
Method in brief: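 Endpoint reflects endogenous Sp1 transcriptional activity, not an exogenous fusion protein: HepG2 cells with transfected cis-regulated reporters, 24 h dosing, RT-PCR/capillary electrophoresis mRNA read-out, DMSO-normalised bidirectional fit.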

[20] = biological target: Signal transducer and activator of transcription 3 (Homo sapiens) (UniProt P40763); test: ATG_STAT3_CIS: Attagene CIS-FACTORIAL HepG2 Assay for human Signal Transducer and Activator of Transcription 3 (STAT3) (AID 2282963); conditions: HepG2, Attagene cis-factorial STAT3 reporter transcription; actives raise or lower the signal
Sequence of Signal transducer and activator of transcription 3 (Homo sapiens) (P40763 whole entry, looked up): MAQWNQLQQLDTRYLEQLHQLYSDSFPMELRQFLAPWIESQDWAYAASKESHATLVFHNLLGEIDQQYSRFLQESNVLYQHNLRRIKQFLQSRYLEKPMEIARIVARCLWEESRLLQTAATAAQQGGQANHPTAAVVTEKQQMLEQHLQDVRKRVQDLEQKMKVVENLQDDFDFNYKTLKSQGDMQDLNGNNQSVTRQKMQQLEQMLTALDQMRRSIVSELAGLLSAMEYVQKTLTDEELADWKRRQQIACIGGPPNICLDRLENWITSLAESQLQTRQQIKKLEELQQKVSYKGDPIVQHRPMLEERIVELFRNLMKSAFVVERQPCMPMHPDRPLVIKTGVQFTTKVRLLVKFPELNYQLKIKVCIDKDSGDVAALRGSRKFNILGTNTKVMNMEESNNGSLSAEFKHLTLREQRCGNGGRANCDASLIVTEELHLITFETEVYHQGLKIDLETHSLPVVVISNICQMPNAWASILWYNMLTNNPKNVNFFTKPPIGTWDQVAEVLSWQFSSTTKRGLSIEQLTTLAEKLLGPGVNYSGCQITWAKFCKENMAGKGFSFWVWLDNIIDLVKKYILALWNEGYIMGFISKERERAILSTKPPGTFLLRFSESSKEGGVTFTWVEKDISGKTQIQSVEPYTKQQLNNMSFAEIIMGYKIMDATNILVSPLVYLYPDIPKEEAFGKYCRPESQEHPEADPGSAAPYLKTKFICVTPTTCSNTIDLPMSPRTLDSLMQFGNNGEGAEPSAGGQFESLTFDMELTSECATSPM
Method in brief: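 HepG2 cells transiently transfected with cis-element-driven multiple reporter transcription units; after 24 h chemical exposure, reporter mRNA measured by RT-PCR, 6-FAM primer-extension labelling, HpaI digestion and capillary electrophoresis. Bidirectional fitting versus DMSO baseline.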

Measured: AC50

ClCC(Cl)Cl
inactive: all assays above

COC(=O)c1ccccc1S(=O)(=O)NC(=O)Nc1nc(C)cc(C)n1
inactive: all assays above

Nc1ccccc1C(=O)OCCc1ccccc1
active: [10] 14.6 µM | [17] 33.4 µM
inactive: all other assays above

Cc1ccc(N(SC(F)(Cl)Cl)S(=O)(=O)N(C)C)cc1
active: [2] 15.8 µM | [8] 11.1 µM | [13] 14.7 µM | [17] 15.8 µM | [18] 18.5 µM | [19] 18.8 µM
inactive: all other assays above

CCOP(O)OCC
inactive: all assays above

CCC(C)(C)O
inactive: all assays above
